Experiment in all cases: NCI-60 one-dose screen, 48 h (100 = growth as untreated, 0 = no growth, -100 = all killed)
Conditions in all cases: 10 µM

In experiment [1] the test system is NCI-H23 lung.
The subject of experiment [2] is NCI-H226 lung.
Experiment [3] deals with NCI-H322M lung.
The test system of experiment [4] is HOP-62 NSCLC.
Experiment [5] deals with NCI-H460 lung.
In experiment [6] the test system is HOP-92 NSCLC.
Experiment [7] relates to NCI-H522 lung.
The test system of experiment [8] is A549/ATCC NSCLC.
The test system of experiment [9] is 786-0 renal.
Experiment [10] relates to COLO 205 colon.

The panel holds about 83,000 compounds, 20% with a hit somewhere; the sample as a whole holds those more often.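 Interpretation: 100, growth as untreated; towards 0, rising growth inhibition; 0, no net growth; 0 to -100, cell death. Compounds scoring below 10 were considered active.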 Values without a mark were called inactive. Active and inactive are the calls of the source.

Regarding `CN1CCN(c2ccc(Nc3nc(NCCCNC(=O)c4ccc(F)cc4)c4sccc4n3)cc2)CC1`, the growth was 74.8% in [1]; 81.2% in experiment [2]; 79.9% in experiment [3]; 92.5% in experiment [4]; 62.5% in [5]; 56.8% in experiment [6]. Moreover, the growth in experiment [7] is 87.5%; in [8] it was 56.3%; in experiment [9], -4.91% (active); in experiment [10] it was 90.3%.
Take `CC(C)NC(=O)c1cc(-c2ccc(NC(=O)Nc3ccc(N4CCN(C)CC4)c(C(F)(F)F)c3)cc2)nc2cccnc12`: the growth in [1] was -84.6% (active); in experiment [2], -69.1% (active); in experiment [3] it was -90.6% (active); in experiment [4], -88.4% (active); in [5], -61.7% (active); in experiment [6] it was -74.8% (active). Also, the growth was -90.8% (active) in experiment [7], -78.9% (active) in experiment [8], -93.8% (active) in experiment [9] and -81.1% (active) in experiment [10].
As to `O=C(Cn1nc(-c2ccccc2)ccc1=O)NN1C(=O)c2ccccc2C1=O`, the growth was 105% in [1]; 101% in experiment [2]; 117% in experiment [3]; 102% in experiment [4]; 99.7% in experiment [5]; 125% in experiment [6]. Moreover, the growth in experiment [7] was 77.5%; in [8], 108%; in experiment [9], 103%; in experiment [10] it was 131%.
For `C/C(=C\CSc1ccccc1C(=O)O)CCCC(C)CCCC(C)CCCC(C)C` (stereo not given), the growth in experiment [1] was 35.5%; in experiment [2], 77.5%; in experiment [3], 65.8%; in experiment [4], 57.6%; in [5], 39.6%; in experiment [6] it was 71.4%. Also, the growth in [7] was 23.3%; in experiment [8] it was 41.3%; in [9], 67.3%; in experiment [10] it was 87.8%.
With `O=C(c1ccc(O)cc1)C1[C@H](c2ccccc2Br)[C@@H](c2ccccc2)NC12C(=O)Nc1ccc(Cl)cc12` (stereo not given in full), the growth is -34.8% (active) in experiment [1]; -7.3% (active) in experiment [2]; 27% in experiment [3]; 6.01% (active) in experiment [4]; 9.99% (active) in experiment [5]; -1.49% (active) in experiment [6]. The growth in experiment [7] was -47.1% (active); in [8], -4.7% (active); in experiment [9], 2.9% (active); in [10], -76.9% (active).
Regarding `C=C[C@H]1[C@H](O[C@@H]2OC(CO)[C@@H](O)[C@H](O)C2OC(=O)c2c(O)cc(O)cc2-c2cccc(O)c2)OC=C2C(=O)OCC[C@H]21` (stereo not given in full), the growth is 96.5% in experiment [1]; 98.8% in experiment [2]; 93.8% in experiment [3]; 93.6% in [4]; 107% in [5]; 132% in experiment [6]. Moreover, the growth in experiment [7] is 106%; in experiment [8], 95.3%; in experiment [9], 105%; in experiment [10], 107%.
Turning to `C#Cc1ccc(S(=O)(=O)Nc2cccc(-c3csc(NC(C)=O)n3)c2)cc1`, the growth was 65.2% in experiment [1]; 71.8% in experiment [2]; 98.9% in experiment [3]; 84.6% in [4]; 76.7% in [5]; 42.5% in experiment [6]. Besides, the growth in [7] is 56.4%; in experiment [8] it was 62.8%; in experiment [9] it was 88.2%; in [10], 88.3%.
As to `O/N=C(\CSc1nnc(-c2c[nH]c3ccccc23)n1-c1ccccc1)c1ccc(Br)cc1`, the growth in experiment [1] is 14.1%; in [2], 6.3% (active); in experiment [3], -72.7% (active); in experiment [4], -54.8% (active); in [5] it was -21.9% (active); in [6] it was -11.2% (active). Further, the growth in [7] was -29.7% (active); in [8] it was -18.2% (active); in experiment [9] it was 34.7%; in experiment [10], -41.2% (active).
With `COc1ccc(C(=O)Nc2ccc(-c3ccc4c(c3)NC(=O)/C4=C\c3ccc[nH]3)cc2)cc1`, the growth in experiment [1] was 41.5%; in experiment [2], -4.15% (active); in [3], 86.6%; in [4], 63.1%; in experiment [5], 14.9%; in experiment [6], 97.5%. Further, the growth is 64.2% in experiment [7], 74.4% in experiment [8], 20.4% in [9] and 48.1% in experiment [10].
For `CNC(=O)c1cc(-c2ccc(NC(=O)Nc3ccc(C)cc3)cc2)nc2cccnc12`, the growth is 101% in [1]; 61.4% in experiment [2]; 96.6% in [3]; 90.6% in experiment [4]; 105% in experiment [5]; 64.6% in [6]. Also, the growth in [7] was 87.5%; in [8], 98.1%; in experiment [9], 104%; in [10], 115%.
With `CC1(C)[C@@H](NCO)CC[C@]2(C)[C@H]3C(=O)C=C4[C@@H]5C[C@](C)(CO)CC[C@]5(C)CC[C@@]4(C)[C@]3(C)CC[C@@H]12`, the growth in [1] was 66.5%; in experiment [2] it was 68%; in experiment [3], 63.1%; in experiment [4], 85.2%; in experiment [5], 0.687% (active); in experiment [6] it was 52%. Moreover, the growth in experiment [7] is 72.7%; in experiment [8], 60%; in [9] it was 42.8%; in experiment [10] it was 24.6%.
`Cc1ccc(-c2nc(Nc3ccc(C)c(S(N)(=O)=O)c3)c3ccccc3n2)cc1`: the growth was 79% in [1]; 84.1% in [2]; 79.7% in [3]; 96.3% in [4]; 11.9% in experiment [5]; 104% in [6]. The growth in experiment [7] is 112%; in [8], 43.4%; in [9], 33.7%; in experiment [10], 90.5%.
In the case of `CN1C(=O)N(C)C2SC(N/N=C/C=C/c3ccccc3)=NC21` (stereo not given), the growth was 84.9% in experiment [1]; 79.3% in [2]; 93.9% in experiment [3]; 85.9% in experiment [4]; 94.5% in experiment [5]; 97.9% in [6]. Further, the growth in [7] was 56.1%; in [8] it was 87.5%; in [9], 73.9%; in experiment [10], 122%.

These data come from PubChem BioAssay (NCI).
